The values below come from PubChem BioAssay (NCATS).

Holding throughout (assay): qHTS profiling for inhibitors of Plasmodium falciparum proliferation (AID 504749); further: nearly all actives have a fitted effect of over 60% in size
Holding throughout (conditions): P. falciparum in erythrocytes, SYBR Green DNA, 72 h; series mostly up to 28.7 µM

One assay has as its system DFO2036. In short, it runs like this: (§1)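 Each compound contacts P. falciparum-infected red blood cells for 72 h at 37 C; lysis buffer (Tris, EDTA, saponin, Triton X, SYBR Green I) is added and fluorescence measured next morning; values normalized to controls.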
The next assay deals with DIV14. An outline of the steps: as §1
For a further assay, the system named is DIV17. In short, it runs like this:
as §1

The test system of the next assay is DIV30. An outline of the steps: as §1
Another assay deals with Dd2. An outline of the steps:
as §1

A further assay concerns ECU. In short, it runs like this: as §1
Another assay deals with FAB9. An outline of the steps: as §1
In another assay the test system is GB4. An outline of the steps:
as §1

Another assay deals with HB3. In short, it runs like this: as §1
The next assay relates to ICS. In short, it runs like this: as §1
In a further assay the test system is JCK. In short, it runs like this: as §1
A further assay deals with N140. In short, it runs like this:
as §1

In a further assay the test system is P93_24. In short, it runs like this: as §1
Another assay deals with P94_40. An outline of the steps:
as §1

The test system of the next assay is PAD. An outline of the steps: as §1
A further assay has as its system PC15. An outline of the steps: as §1
The test system of the next assay is PC26. In short, it runs like this:
as §1

A further assay relates to PC49. In short, it runs like this:
as §1

The test system of a further assay is SC27B. An outline of the steps: as §1
For the next assay, the system named is TAB109. In short, it runs like this:
as §1

Structures are written as SMILES. Inconclusive results are not listed. Calls of active or inactive are those of the source. The call rests on the fitted dose curve; in most records, active means well fitted inhibition curve with a large enough effect; inconclusive means small, poorly fitted or top-dose-only effect; inactive means flat fitted curve, though single readings scatter.
Potency means the concentration at half of the fitted maximal effect.

Regarding `CCN(CC)CCNC(=O)c1ccc(NC(C)=O)cc1`, the Potency entry in the assay with DFO2036, in the assay on DIV14, with DIV17, in the assay on DIV30, in the assay with Dd2 and with ECU was “inactive” throughout. Moreover, the Potency entry with FAB9, with GB4, in the assay with HB3, in the assay with ICS, in the assay with JCK and in the assay on N140 was “inactive” throughout. For the same compound, the Potency entry in the assay on P93_24, in the assay on P94_40, with PAD, with PC15, in the assay on PC26 and in the assay on PC49 was “inactive” in each case. Also, the Potency entry in the assay on SC27B and in the assay on TAB109 was “inactive” each time.

Regarding `Cc1nc2c([nH]1)c(=O)n(C)c(=O)n2Cc1ccco1`, the Potency entry in the assay with DFO2036, with DIV14, with DIV17, in the assay on DIV30, with Dd2 and in the assay on ECU was “inactive” each time. The Potency entry in the assay on FAB9, in the assay on GB4, in the assay on HB3, in the assay with ICS, with JCK and in the assay with N140 was “inactive” each time. The Potency result with P93_24, in the assay on P94_40, with PAD, with PC15, in the assay with PC26 and in the assay with PC49 was “inactive” in each case. The Potency result in the assay on SC27B and with TAB109 was “inactive” in each case.

Take `NC(=O)c1cn(Cc2c(F)cccc2F)nn1`: the Potency result in the assay with DFO2036, in the assay on DIV14, in the assay with DIV17, with DIV30, in the assay on Dd2 and in the assay with ECU was “inactive” in each case. For the same compound, the Potency result in the assay on FAB9, in the assay with GB4, with HB3, in the assay on ICS, in the assay on JCK and with N140 was “inactive” throughout. Further, the Potency entry in the assay on P93_24, with P94_40, with PAD, in the assay with PC15, in the assay on PC26 and in the assay with PC49 was “inactive” in each case. The Potency result in the assay with SC27B and in the assay with TAB109 was “inactive” throughout.

For the compound `Nc1nc(N)c2nc(-c3ccccc3)c(N)nc2n1`, the Potency entry in the assay on DFO2036, in the assay on DIV14, in the assay with DIV17, in the assay on DIV30, in the assay with Dd2 and in the assay with HB3 was “inactive” throughout. The Potency entry in the assay with ICS, in the assay with JCK, with N140, in the assay on P93_24, with P94_40 and in the assay on PAD was “inactive” in each case. In addition, the Potency entry in the assay on PC15, in the assay on PC26, in the assay on PC49, in the assay on SC27B and in the assay on TAB109 was “inactive” throughout. The Potency is 2.82 µM (active) with ECU, 3.16 µM (active) in the assay with FAB9 and 1.35 µM (active) in the assay with GB4.

For the compound `NC/C=C/C(=O)O`, the Potency result with DFO2036, in the assay with DIV14, in the assay on DIV17, with DIV30, in the assay on Dd2 and in the assay with ECU was “inactive” each time. Moreover, the Potency entry in the assay on FAB9, in the assay on GB4, in the assay with HB3, with ICS, with JCK and in the assay on N140 was “inactive” each time. The Potency result in the assay on P93_24, with P94_40, with PAD, in the assay on PC15, in the assay with PC26 and in the assay on PC49 was “inactive” in each case. The Potency result in the assay with SC27B and in the assay with TAB109 was “inactive” each time.

In the case of `CCn1ccnc1CC1COc2ccccc2O1` (stereo not given), the Potency entry in the assay with DFO2036, in the assay with DIV14, in the assay with DIV17, in the assay with DIV30, in the assay with Dd2 and with ECU was “inactive” throughout. In addition, the Potency entry in the assay on FAB9, in the assay on GB4, in the assay on HB3, in the assay with ICS, in the assay on JCK and in the assay on N140 was “inactive” each time. For the same compound, the Potency result with P93_24, in the assay with P94_40, in the assay with PAD, with PC15, with PC26 and with PC49 was “inactive” each time. Moreover, the Potency entry in the assay with SC27B and in the assay with TAB109 was “inactive” in each case.

Regarding `CCCN(CCC)CCc1cccc2c1CC(=O)N2`, the Potency entry with DFO2036, with DIV14, in the assay on DIV17, with DIV30, in the assay with Dd2 and in the assay with ECU was “inactive” each time. The Potency entry with FAB9, in the assay on GB4, in the assay on HB3, with ICS, in the assay on JCK and in the assay on N140 was “inactive” in each case. Also, the Potency entry in the assay on P93_24, in the assay on P94_40, with PAD, with PC15, in the assay on PC26 and with PC49 was “inactive” each time. The Potency entry with SC27B and with TAB109 was “inactive” each time.

Consider `COCC(=O)O[C@]1(CCN(C)CCCc2nc3ccccc3[nH]2)CCc2cc(F)ccc2[C@@H]1C(C)C`, for which the Potency was 1.26 µM (active) with DFO2036; 0.953 µM (active) in the assay with DIV14; 0.601 µM (active) in the assay on DIV17; 3.38 µM (active) in the assay on DIV30; 0.224 µM (active) in the assay on Dd2; 4.47 µM (active) with ECU. Also, the Potency in the assay on FAB9 is 10 µM (active); with GB4, 0.151 µM (active); in the assay with HB3 it was 7.94 µM (active); in the assay on ICS, 1.78 µM (active); with JCK, 7.94 µM (active); in the assay on N140 it was 0.562 µM (active). The Potency in the assay with P93_24 is 1.58 µM (active); in the assay on P94_40, 2.82 µM (active); with PAD, 3.55 µM (active); in the assay on PC15, 4.47 µM (active); in the assay on PC26, 3.38 µM (active); with PC49 it was 1.12 µM (active). In addition, the Potency with SC27B is 1.78 µM (active); in the assay on TAB109 it was 2.24 µM (active).

`CN(C)C(=O)Oc1cccc([N+](C)(C)C)c1`: the Potency result in the assay on DFO2036, with DIV14, with DIV17, in the assay on DIV30, in the assay on Dd2 and in the assay with ECU was “inactive” each time. Besides, the Potency result in the assay on FAB9, in the assay with GB4, in the assay with HB3, with ICS, with JCK and with N140 was “inactive” in each case. Moreover, the Potency result in the assay on P93_24, with P94_40, in the assay with PAD, with PC15, in the assay with PC26 and in the assay with PC49 was “inactive” in each case. Besides, the Potency result in the assay with SC27B and with TAB109 was “inactive” each time.

Consider `CCCCCN(CCCCC)C(=O)C(CCC(=O)O)NC(=O)c1ccc(Cl)c(Cl)c1` (stereo not given), for which the Potency entry in the assay with DFO2036, in the assay with DIV14, in the assay on DIV17, with DIV30, in the assay on Dd2 and in the assay with ECU was “inactive” throughout. Besides, the Potency entry in the assay on FAB9, with GB4, in the assay with HB3, in the assay on ICS, in the assay on JCK and in the assay with N140 was “inactive” each time. In addition, the Potency result in the assay with P93_24, with P94_40, with PAD, in the assay with PC15, in the assay with PC26 and in the assay on PC49 was “inactive” throughout. Also, the Potency entry with SC27B and in the assay on TAB109 was “inactive” each time.

Take `Cc1scc2c1N(C(=O)CN1CCN(C)CC1)c1ccccc1NC2=O`: the Potency result in the assay on DFO2036, in the assay on DIV14, in the assay on DIV17, in the assay on DIV30, in the assay with Dd2 and with ECU was “inactive” throughout. Further, the Potency entry in the assay with FAB9, in the assay on GB4, with HB3, in the assay on ICS, in the assay with JCK and in the assay on N140 was “inactive” throughout. Further, the Potency entry with P93_24, in the assay with P94_40, in the assay on PAD, in the assay on PC15, with PC26 and with PC49 was “inactive” in each case. Also, the Potency entry in the assay with SC27B and in the assay with TAB109 was “inactive” throughout.

With `O=C(O)CP(=O)(O)O`, the Potency entry in the assay on DFO2036, in the assay with DIV14, in the assay on DIV17, in the assay with DIV30, in the assay with Dd2 and in the assay on ECU was “inactive” throughout. Also, the Potency result in the assay with FAB9, in the assay with GB4, in the assay on HB3, in the assay on ICS, in the assay with JCK and with N140 was “inactive” each time. Further, the Potency entry with P93_24, with P94_40, in the assay with PAD, in the assay on PC15, in the assay with PC26 and in the assay on PC49 was “inactive” throughout. Further, the Potency result with SC27B and in the assay with TAB109 was “inactive” in each case.

`C[N+](C)(C)CCCCCCCCCC[N+](C)(C)C`: the Potency in the assay on DFO2036 was 4.47 µM (active); in the assay with DIV14, 1.07 µM (active); with DIV17 it was 1.69 µM (active); with DIV30, 4.26 µM (active); with Dd2, 3.16 µM (active); with ECU, 10 µM (active). The Potency was 5.01 µM (active) with FAB9; 3.01 µM (active) in the assay with GB4; 1.58 µM (active) in the assay on HB3; 2.24 µM (active) in the assay with ICS; 11.2 µM (active) in the assay on JCK; 2.82 µM (active) in the assay with N140. In addition, the Potency with P93_24 is 2.51 µM (active); with P94_40, 2.51 µM (active); in the assay with PAD, 2.24 µM (active); in the assay on PC15, 8.91 µM (active); in the assay with PC26 it was 6.01 µM (active); in the assay on PC49, 3.98 µM (active). The Potency is 3.98 µM (active) in the assay with SC27B and 3.55 µM (active) in the assay on TAB109.
